These results are taken from the antibiotic and cytotoxicity screens of Wong et al. (2023).

Structures are written as SMILES. The whole screen tested about 39,000 compounds, of which about 3,300 (8.5%) were called active. What follows is part of a selection rich in actives, with near analogues and random picks from the rest.

In this test the test system is HepG2. Nature of the test: cytotoxicity call (relative viability < 0.9). Conditions: 10 µM.
In the case of `C[C@H](CO)N1C[C@H](C)[C@H](CN(C)C(=O)Nc2ccc(C(F)(F)F)cc2)Oc2c(NC(=O)Nc3cccc4ccccc34)cccc2C1=O`, the cytotoxicity call was “inactive”. With `C[C@@H]1CN([C@@H](C)CO)C(=O)c2cccc(NC(=O)Nc3ccc(C(F)(F)F)cc3)c2O[C@@H]1CN(C)S(=O)(=O)c1ccc(Cl)cc1` the entry was “inactive”; with `c1ccc(-c2n[nH]c3c2CCC3)cc1`, “inactive”; with `COC(=O)[C@@H](O)c1ccccc1`, “inactive”. `COc1ccc(S(=O)(=O)N[C@H]2C=C[C@H](CC(=O)NCCc3ccncc3)O[C@@H]2CO)cc1`: the cytotoxicity call was “inactive”. With `CCS(=O)(=O)N1C[C@]2(CCN(CC2)S(=O)(=O)c2cn(cn2)C)c2c(n(c3cc(ccc23)OC)C)[C@H]1CO` the entry was “inactive”.

`Cc1cccc(S(=O)(=O)N2C[C@@H](O)COC[C@@H]3O[C@H](CC(=O)NCc4ccncn4)CC[C@H]32)c1`: the cytotoxicity call was “inactive”. With `CC(C)=CCCC(C)=CCCC(C)=CCO` [trans,trans-FARNESOL ] the entry was “inactive”; with `C[Si](C)(C)O[Si](C)(C)O[Si](C)(C)C`, “inactive”; with `C[C@@H]1CN([C@H](C)CO)C(=O)Cc2cc(NC(=O)NC3CCCCC3)ccc2O[C@H]1CN(C)S(=O)(=O)c1cn(C)cn1`, “inactive”. Under `Cc1noc(C)c1NC(=O)Nc1ccc2c(c1)C(=O)N([C@@H](C)CO)C[C@@H](C)[C@@H](CN(C)Cc1ccncc1)OCCCC[C@H](C)O2` stands “inactive”; under `OC[C@H]1CN(Cc2ccccc2)CCO1`, “inactive”; under `COCC(=O)N(C)C[C@@H]1Oc2cc(C#Cc3cccnc3)ccc2S(=O)(=O)N([C@H](C)CO)C[C@@H]1C`, “inactive”. Under `C[C@H]1CN([C@@H](C)CO)C(=O)c2cc(NS(C)(=O)=O)ccc2O[C@@H]1CN(C)C(=O)Nc1ccc(F)cc1` stands “active”; under `C[C@H](CO)N1C[C@H](C)[C@H](CN(C)C(=O)Nc2ccc(C(F)(F)F)cc2)OCCCC[C@H](C)Oc2ccc(NC(=O)c3ccncc3)cc2C1=O`, “inactive”.

On to `COc1ccc(NC(=O)Nc2cccc3c2O[C@@H](CN(C)C(=O)Nc2cccc4ccccc24)[C@H](C)CN([C@H](C)CO)C3=O)cc1`, for which the cytotoxicity call was “inactive”. With `C[C@@H]1CN([C@H](C)CO)C(=O)c2cc(NC(=O)CCCN(C)C)ccc2O[C@H]1CN(C)Cc1ccccc1` the entry was “inactive”. With `C[C@@H]1CN([C@H](C)CO)C(=O)Cc2cc(NC(=O)Nc3ccccc3)ccc2O[C@H]1CN(C)Cc1ccc(-c2ccccc2)cc1` the entry was “inactive”.

`N#CCCn1nc2c(c1N)CCC2`: the cytotoxicity call is “inactive”. As to `C[C@H]1CN([C@@H](C)CO)C(=O)c2cc(-c3cncnc3)cnc2O[C@H]1CN(C)C(=O)CN1CCOCC1`, the cytotoxicity call was “inactive”.

As to `C[C@@H]1CN([C@@H](C)CO)C(=O)c2cc(NC(=O)CCCN(C)C)ccc2O[C@@H]1CN(C)S(=O)(=O)c1ccc(F)cc1`, the cytotoxicity call is “inactive”.

As to `CCCN1C[C@H](C)[C@H](OC)CN(C)C(=O)c2ccc(NS(=O)(=O)c3cn(C)cn3)cc2OC[C@@H]1C`, the cytotoxicity call was “inactive”. With `C[C@H](CO)N1C[C@H](C)[C@H](CN(C)C(=O)Nc2ccc(-c3ccccc3)cc2)OCc2ccccc2-c2ccccc2C1=O` the entry was “inactive”; with `C[C@@H]1CCCCO[C@@H](CN(C)Cc2ccc(C(F)(F)F)cc2)[C@@H](C)CN([C@H](C)CO)C(=O)c2cc(NS(=O)(=O)c3ccc(F)cc3)ccc2O1`, “active”. With `C[C@@H]1CN([C@@H](C)CO)C(=O)c2cccc(NC(=O)c3nc4ccccc4s3)c2O[C@H]1CN(C)C(=O)Nc1cccc2ccccc12` the entry was “active”; with `CCS(=O)(=O)N1C[C@]2(CN(C2)C(=O)c2ccc3c(c2)OCO3)c2c(n(c3cc(ccc23)OC)C)[C@H]1CO`, “inactive”; with `C[C@@H]1CN([C@H](C)CO)C(=O)Cc2cc(NC(=O)Nc3ccc(F)cc3)ccc2O[C@@H]1CN(C)Cc1ccc(C(=O)Nc2ccccc2N)cc1`, “active”. Under `C[C@H]1CCCCO[C@H](CN(C)S(=O)(=O)c2cn(C)cn2)[C@@H](C)CN([C@@H](C)CO)C(=O)c2cc(NS(=O)(=O)c3cccs3)ccc2O1` stands “inactive”; under `C#CCN1C(=O)N(C(=O)c2ccccc2)[C@@]2(COCc3ccc(OC)cc3)Oc3ccccc3[C@@H]1[C@H]2CO[Si](C)(C)C(C)(C)C`, “inactive”; under `O=C(C[C@@H]1C[C@@H]2c3cc(NC(=O)Nc4ccccc4F)ccc3O[C@@H]2[C@@H](CO)O1)NCc1ccc(Oc2ccccc2)cc1`, “active”.

Take `COc1ccccc1CNC(=O)C[C@@H]1CC[C@@H]2[C@H](COC[C@@H](O)CN2C(=O)Nc2ccc(F)cc2)O1`: the cytotoxicity call was “inactive”.

Turning to `C[C@@H]1CN([C@@H](C)CO)C(=O)Cc2cc(NC(=O)Nc3cccc4ccccc34)ccc2O[C@H]1CN(C)Cc1ccc2c(c1)OCO2`, the cytotoxicity call was “active”.

On to `C[C@H]1CN([C@@H](C)CO)C(=O)c2cc(NC(=O)C3CCCCC3)ccc2O[C@@H]1CN(C)Cc1ccc(-c2ccccc2)cc1`, for which the cytotoxicity call is “inactive”. Under `C[C@@H]1CCCCO[C@H](CN(C)Cc2ccc3c(c2)OCO3)[C@@H](C)CN([C@@H](C)CO)C(=O)c2cc(NC(=O)Nc3cccc4ccccc34)ccc2O1` stands “active”; under `C[C@@H]1CN([C@@H](C)CO)C(=O)c2cccc(NC(=O)c3cnccn3)c2O[C@H]1CN(C)Cc1ccccc1`, “inactive”. `C[C@H](CO)N1C[C@H](C)[C@H](CN(C)S(=O)(=O)c2ccc(F)cc2)Oc2ccc(NC(=O)c3ccncc3)cc2C1=O`: the cytotoxicity call was “inactive”. Under `CC(C)N1C[C@H](C)[C@@H](CN(C)Cc2ccc(Oc3ccccc3)cc2)Oc2c(NC(=O)c3ccccc3)cccc2C1=O` stands “active”. With `C[C@@H]1CCCCO[C@H](CN(C)Cc2ccccc2)[C@H](C)CN([C@H](C)CO)C(=O)c2cc(NS(=O)(=O)c3ccc(F)cc3)ccc2O1` the entry was “inactive”; with `C[C@@H]1CCCCO[C@@H](CN(C)Cc2ccc(Cl)c(Cl)c2)[C@H](C)CN([C@H](C)CO)C(=O)c2cc(NC(=O)Nc3ccccc3)ccc2O1`, “active”; with `CN1CCN(C2=Nc3ccccc3Oc3ccc(Cl)cc32)CC1.O=C(O)CCC(=O)O`, “inactive”. With `CC(C)C[C@@H]1NC(=O)[C@H]2C[C@@H](C(=O)NCCCC[N+](C)(C)C)[C@@H](c3cccc(OCCO)c3)N2C1=O` the entry was “inactive”; with `Cc1ccc(S(=O)(=O)Nc2ccc3c(c2)C(=O)N([C@@H](C)CO)C[C@H](C)[C@H](CN(C)C(=O)NC2CCCCC2)OCCCC[C@@H](C)O3)cc1`, “inactive”; with `C[C@@H]1CN([C@H](C)CO)C(=O)c2cc(C#Cc3ccncc3)cnc2O[C@@H]1CN(C)S(=O)(=O)c1ccccc1F`, “inactive”. `C[C@H](CO)N1C[C@H](C)[C@H](CN(C)S(=O)(=O)c2ccc(Cl)cc2)OCCCC[C@H](C)Oc2ccc(NC(=O)CCC(F)(F)F)cc2C1=O`: the cytotoxicity call was “inactive”. With `C[C@@H]1CN([C@H](C)CO)C(=O)c2cc(NC(=O)CCCN(C)C)ccc2O[C@@H]1CN(C)S(=O)(=O)c1cn(C)cn1` the entry was “inactive”; with `CC(C)=CCC[C@@H](C)CCO`, “inactive”.

Consider `CC(C)NC(=O)N(C)C[C@@H]1Oc2c(NC(=O)Nc3ccc4c(c3)OCO4)cccc2C(=O)N([C@@H](C)CO)C[C@H]1C`, for which the cytotoxicity call is “active”. For `COc1ccccc1S(=O)(=O)N1C[C@@H](O)COC[C@@H]2O[C@H](CC(=O)O)CC[C@H]21`, the cytotoxicity call is “inactive”. Under `Cn1cc(CO)cn1` stands “inactive”. Under `C[C@H]1CCCCO[C@H](CN(C)S(=O)(=O)c2cn(C)cn2)[C@@H](C)CN([C@@H](C)CO)C(=O)c2cc(NC(=O)Nc3ccc(C(F)(F)F)cc3)ccc2O1` stands “inactive”. Under `COc1ccc(NC(=O)Nc2ccc3c(c2)C(=O)N([C@@H](C)CO)C[C@@H](C)[C@@H](CN(C)S(=O)(=O)c2ccccc2)OCCCC[C@@H](C)O3)cc1` stands “inactive”; under `C[C@@H]1CN([C@@H](C)CO)C(=O)c2cc(NC(=O)Nc3cccc4ccccc34)ccc2O[C@H]1CN(C)C(=O)Nc1cccc2ccccc12`, “inactive”. With `C[C@@H]1CN([C@@H](C)CO)C(=O)c2cc(NC(=O)Nc3ccc(C(F)(F)F)cc3)ccc2O[C@@H]1CN(C)Cc1ccc(C(F)(F)F)cc1`, the cytotoxicity call is “active”. Under `C[C@H]1CN([C@@H](C)CO)C(=O)Cc2cc(NC(=O)Nc3cccc4ccccc34)ccc2O[C@H]1CN(C)Cc1ccccc1` stands “inactive”; under `C[C@]1(CC(=O)O)C(=O)N=C2C=CC=CN21`, “inactive”. Under `C[C@@H]1CN([C@H](C)CO)C(=O)Cc2cc(NC(=O)CCCCCC(=O)Nc3ccccc3N)ccc2O[C@H]1CN(C)Cc1ccc(C(F)(F)F)cc1` stands “inactive”; under `COCCNC(=O)C[C@H]1C[C@@H]2c3cc(NC(=O)Nc4ccc(C(F)(F)F)cc4)ccc3O[C@@H]2[C@H](CO)O1`, “inactive”. Under `COCC(=O)N1C[C@H](C)[C@H](OC)CN(C)C(=O)c2cc(NC(=O)c3ccc(OC)cc3)ccc2OC[C@H]1C` stands “inactive”; under `C[C@H](CO)N1C[C@H](C)[C@@H](CN(C)C(=O)Nc2ccc(C(F)(F)F)cc2)Oc2ccc(NC(=O)Nc3ccc(F)cc3)cc2CC1=O`, “active”. As to `NCCCC[C@H](N)C(=O)O`, the cytotoxicity call was “inactive”. On to `C[C@@H]1CN([C@@H](C)CO)C(=O)c2cccc(NC(=O)c3cnccn3)c2O[C@@H]1CN(C)Cc1ccncc1`, for which the cytotoxicity call was “inactive”. With `COc1ccccc1CNC(=O)C[C@@H]1CC[C@H]2[C@@H](COC[C@@H](O)CN2C(=O)Nc2ccc(F)cc2)O1` the entry was “inactive”.
